# Assay results taken from PubChem BioAssay (EPA / NIEHS).
# Several values for one entry are separate records, joined by “and”; a condition that tells them apart may be missing. Identical values can stand only once. Activity calls are given as the source filed them. How the source made its calls: active means hit-call score of the fitted dose curve at least 0.9, where 1 is the maximum; inactive means score below 0.9.
# Read-out: Cellular tumor antigen p53 (Homo sapiens) (UniProt P04637)
# Assay: LTEA_HepaRG_TP53: Life Technologies and Expression Analysis (LTEA) Assay for Tumor Protein P53 (TP53) using HepaRG (AID 2283537)
# Conditions: mRNA level, 48 h; actives raise or lower the signal
# Description: LTEA_HepaRG is a cell based, multiplexed-readout assay that uses HepaRG, a human liver cell line, with measurements taken at 48 hours after chemical dosing on a 96-well plate.LTEA_HepaRG_TP53 is one of 102 assay component(s) measured in the LTEA HepaRG cell culture assay. It is a marker of Oxidative Stress.Data from the assay component LTEA_HepaRG_TP53 was analyzed into 1 endpoint. This assay endpoint, LTEA_HepaRG_TP53, was analyzed with bidirectional fitting relative to DMSO as the negative control and baseline of activity. Using a type of inducible reporter, measures of mRNA induction for gain or loss-of-signal activity can be used to understand regulation of transcription factor activity. To generalize the intended target to other relatable targets, this assay endpoint is annotated to the dna binding intended target family, where the subfamily is tumor suppressor.
# A total of 1060 chemcials from the ToxCast library were tested in eight-point concentration-response experiments. Cell culture and cytotoxicity assays were conducted at Thermo Fisher Scientific's Custom Services facility (Madison, WI). A single lot of human HepaRG cells (Thermo Fisher Scientific, Frederick, MD) was used for the cell culture experiments. 96-well format collagen type I coated plates of human HepaRG cells were prepared using established methods. Briefly, cryopreserved HepaRG cells were thawed, plated at a density of approximately 100,000 cells/well in HepaRG Thaw, Plate, and General Purpose media (HPRG770, Thermo Fisher Scientific), and incubated for 48 hours. 0.5% DMSO was selected as vehicle control to balance the requisite need of DMSO in HepaRG cultures to maintain differentiation (for example, baseline metabolism, proportions of hepatocytes vs. cholangiocytes), while enabling further hepatic receptor pathway activation (for example, PXR and CAR) in response to chemical exposure. 48 hours after plating, the culture medium was replaced with HepaRG Serum-Free Incudtion Media. Cells were exposed to each test chemical in duplicate and maintained in CO2 incubators for another 48 hours. Chemical plates were thawed to room temperature and 200x concentrations of treatment groups were prepared. 8-point conentration-reponse curves were made with the highest exposure at 100 uM, followed by half-log dilutions, all in 0.5% DMSO. Each test plate contained variouse controls, induction positive controls (1mM phenobarbital), cytotoxicity positive controls ([…] aflatoxin B1), vehicle controls (0.5% DMSO), and total lysis controls (0.5% DMSO). Cell morphology images were taken using an Essen IncuCyte FLR automated microscope, with six 96-well plates imaged in about 24 minutes. Images were captured and exported and JPEG files. Spent culture media was transfered to black-well plates for the LDH assay, and remaining media was sorted at -80 C for later use. Cells were treated with RLT buffer and frozen until shipped for gene expression analysis. Total RNA was isolated from the cell suspension in 75 uL of Buffer RLT (Qiagen, Germantown, MD 20874) by Quintiles/Expression Analysis (Durham, NC) using a custom isolation procedure. Total RNA from each plate well was transferred to a preamplification plate. Fluidigm's 96.96 Dynamic ArrayTM (Fluidigm, Amsterdam, the Netherlands) technology was used for gene expression analyses by quantitative reverse transcription polymerase chain reaction (qRT-PCR, performed by Quintiles/Expression Analysis, Durham, NC)89. Standard TaqManTM Assays (Applied Biosystems/ThermoFisher Scientific, Foster City, CA) were used to assess the expression of 93 genes selected based on their selectivity and sensitivity to important hepatic receptors known to be modulated by environmental chemicals; importance in human hepatocyte functionality; and hepatotoxicity. […]
# Cellular tumor antigen p53 (Homo sapiens), sequence (P04637 whole entry, looked up): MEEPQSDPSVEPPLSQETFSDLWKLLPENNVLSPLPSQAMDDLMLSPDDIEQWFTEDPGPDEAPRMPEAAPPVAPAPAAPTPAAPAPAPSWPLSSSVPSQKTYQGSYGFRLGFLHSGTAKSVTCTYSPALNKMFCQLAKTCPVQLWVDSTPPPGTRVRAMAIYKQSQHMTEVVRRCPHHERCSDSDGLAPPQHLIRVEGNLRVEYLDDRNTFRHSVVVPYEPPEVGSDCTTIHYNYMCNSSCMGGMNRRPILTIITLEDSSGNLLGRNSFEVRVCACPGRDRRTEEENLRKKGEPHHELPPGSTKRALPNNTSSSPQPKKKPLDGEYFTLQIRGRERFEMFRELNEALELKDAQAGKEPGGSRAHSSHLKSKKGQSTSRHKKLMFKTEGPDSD
SMILES,AC50,outcome
N#Cc1cc(Br)c(O)c(Br)c1,10.4 µM (active),
COC(=O)C(C)Oc1ccc(Oc2ccc(Cl)cc2Cl)cc1 (stereo not given),,inactive
C=CCC1=C(C)[C@@H](OC(=O)[C@@H]2[C@@H](C=C(C)C)C2(C)C)CC1=O,,inactive
CO/C=C(/C(=O)OC)c1ccccc1Oc1cc(Oc2ccccc2C#N)ncn1,84.8 µM (active) and 83.1 µM (active) and 83 µM (active),
COC(=O)c1ccccc1C(=O)OC,,inactive
CCCC1COC(Cn2cncn2)(c2ccc(Cl)cc2Cl)O1 (stereo not given),34.3 µM (active),
O=C(O)COc1nc(Cl)c(Cl)cc1Cl,,inactive
COP(=S)(OC)Oc1nc(Cl)c(Cl)cc1Cl,,inactive
CNC(=S)S,,inactive
COc1cnc(OC)n2nc(NS(=O)(=O)c3c(OCC(F)F)cccc3C(F)(F)F)nc12,,inactive
Oc1ccccc1-c1ccccc1,,inactive
N#Cc1nn(-c2c(Cl)cc(C(F)(F)F)cc2Cl)c(N)c1S(=O)C(F)(F)F (stereo not given),32 µM (active),
CCCCNC(=O)n1c(NC(=O)OC)nc2ccccc21,,inactive
COc1nc(NC(C)C)nc(NC(C)C)n1,,inactive
CCNc1nc(Cl)nc(NCC)n1,,inactive
CC(C)C1(C)N=C(c2nc3ccccc3cc2C(=O)O)NC1=O (stereo not given),,inactive
CC(Oc1ccc(Cl)cc1Cl)C(=O)O (stereo not given),,inactive
CNC(=O)ON=CC(C)(C)SC,,inactive
COC(=O)C=C(C)OP(=O)(OC)OC,,inactive
CCCCNC(=O)OCC#CI,,inactive

SMILES,AC50,outcome
CCNc1nc(Cl)nc(NC(C)C)n1,,inactive
CN(C)C(=S)SSC(=S)N(C)C,,inactive
CC1COC(Cn2cncn2)(c2ccc(Oc3ccc(Cl)cc3)cc2Cl)O1 (stereo not given),11.6 µM (active),
COC(=O)N(OC)c1ccccc1COc1ccn(-c2ccc(Cl)cc2)n1,78.5 µM (active),
Cc1ccc(-c2c(Cl)nc(C#N)n2S(=O)(=O)N(C)C)cc1,,inactive
CCON=C(CC)C1=C(O)CC(c2c(C)cc(C)cc2C)CC1=O (stereo not given),,inactive
Cc1cc(Cl)ccc1OCC(=O)O,,inactive
COP(N)(=O)SC (stereo not given),,inactive
O=C(O)c1nc(Cl)ccc1Cl,,inactive
CC(C)Oc1cc(-n2nc(C(C)(C)C)oc2=O)c(Cl)cc1Cl,86.3 µM (active),
C=CC1(C)OC(=O)N(c2cc(Cl)cc(Cl)c2)C1=O (stereo not given),,inactive
C#CCOS(=O)OC1CCCCC1Oc1ccc(C(C)(C)C)cc1 (stereo not given),58.4 µM (active),
O=C(Nc1ccccc1)Nc1ccnc(Cl)c1,74 µM (active),
CCOC(=O)CC(SP(=S)(OC)OC)C(=O)OCC (stereo not given),,inactive
C=CCC1=C(C)C(OC(=O)C2C(C=C(C)C)C2(C)C)CC1=O (stereo not given),,inactive
CS/C(C)=N/OC(=O)N(C)SN(C)C(=O)O/N=C(\C)SC,,inactive
CC(C)(C)c1ccc(CSc2cnn(C(C)(C)C)c(=O)c2Cl)cc1,2.82 µM (active),
CCOc1cc(Oc2ccc(C(F)(F)F)cc2Cl)ccc1[N+](=O)[O-],14 µM (active),
CCOP(=S)(OCC)SCn1c(=O)oc2cc(Cl)ccc21,,inactive
CON(C)C(=O)Nc1ccc(Cl)c(Cl)c1,69.8 µM (active),
